We go through 14 compounds from PubChem BioAssay (NCI).

The panel holds about 83,000 compounds, 20% with a hit somewhere; the sample as a whole holds those more often.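 Note: values are percent growth. 100 is the growth of untreated cells, values between 100 and 0 indicate rising inhibition; between -100 and 0 indicates cell death.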 Unmarked numbers belong to inactive results. Activity calls are given as the source filed them. How the source made its calls: active means growth percent below 10; inactive means the rest.

Holding throughout (experiment): NCI-60 one-dose screen, 48 h (100 = growth as untreated, 0 = no growth, -100 = all killed)
Holding throughout (settings): 10 µM unless noted

Experiment [1] has as its system NCI-H23 lung.
Experiment [2] relates to NCI-H226 lung.
Experiment [3] deals with NCI-H322M lung.
Experiment [4] concerns HOP-62 NSCLC.
In experiment [5] the test system is NCI-H460 lung.
For experiment [6], the system named is HOP-92 NSCLC.
Experiment [7] concerns NCI-H522 lung.
The test system of experiment [8] is A549/ATCC NSCLC.
In experiment [9] the test system is 786-0 renal.
Experiment [10] concerns COLO 205 colon.
The test system of experiment [11] is DU-145 prostate.
Experiment [12] relates to MALME-3M melanoma.
Experiment [13] has as its system MDA-MB-231 breast.
Experiment [14] has as its system RXF 393 renal.
Experiment [15] has as its system SF-268 CNS.
Experiment [16] deals with SF-295 CNS.
Experiment [17] relates to SF-539 CNS.
Experiment [18] concerns UACC-257 melanoma.
Experiment [19] relates to M14 melanoma.
Experiment [20] concerns K-562 leukemia.

On to `OCc1cnccc1NCCCOc1ccccc1`, for which the growth in experiment [1] is 97.7%; in [2] it was 92.9%; in experiment [3] it was 100%; in [4], 99.9%; in experiment [5], 106%; in experiment [6] it was 90.5%. Further, the growth was 100% in experiment [7]; 93.2% in experiment [8]; 101% in experiment [9]; 123% in experiment [10]; 104% in experiment [11]; 104% in experiment [12]. Moreover, the growth is 88.6% in experiment [13]; 104% in experiment [14]; 101% in experiment [15]; 104% in [16]; 102% in experiment [17]; 100% in [18]. Further, the growth in [19] is 109%.

Regarding `CCCCCC(=O)Oc1ccc(/C(=C(/C)Cc2ccc(OC)cc2)c2ccc(OCCCN(C)C)cc2)cc1`, the growth is 76.7% in [1]; 93.3% in [2]; 92.1% in [3]; 80.4% in experiment [4]; 69.6% in experiment [5]; 73.4% in experiment [6]. In addition, the growth in experiment [7] is 98.1%; in experiment [8] it was 76.1%; in experiment [9], 58.4%; in experiment [10], 55.6%; in experiment [11] it was 90.4%; in [20], 6.07% (active). The growth in experiment [12] was 74.9%; in [13], 66.1%; in experiment [14], 61.6%; in experiment [15], 70.1%; in experiment [16] it was 32.4%; in experiment [17], 66.8%. Moreover, the growth in experiment [18] was 75.9%; in experiment [19] it was 36.3%.

Turning to `COc1ccc(-c2cnc3c(-c4cccc5ncccc45)cnn3c2)cc1`, the growth in experiment [1] was 50%; in experiment [2], 0.736% (active); in [3], 42.7%; in experiment [4] it was 4.66% (active); in experiment [5] it was 33.9%; in experiment [6], 24.9%. In addition, the growth in [7] was 32.8%; in experiment [8] it was 27.2%; in experiment [9], 18.3%; in experiment [10], 88.5%; in experiment [11] it was 58.1%; in experiment [12], 15%. The growth is -1.88% (active) in [13]; 26.7% in experiment [14]; 19% in [15]; 32.2% in experiment [16]; 30.8% in experiment [17]; 51.3% in [18]. Moreover, in experiment [19], the growth was 76.8%.

With `O=c1c2c(c(=O)n1O)c1c3ccc[nH]c3nc1c1nc3[nH]cccc3c12`, the growth was 86.7% in experiment [1]; 87.1% in experiment [2]; 91% in experiment [3]; 83% in [4]; 93.1% in experiment [5]; 80.1% in experiment [6]. The growth is 55% in experiment [7]; 79.4% in [8]; 87.5% in [9]; 94.9% in [10]; 95.4% in experiment [11]; 84.3% in experiment [12]. In addition, the growth is 77.4% in experiment [13]; 87% in experiment [14]; 71.7% in [15]; 96% in experiment [16]; 83.9% in [17]; 85.4% in experiment [18]. For the same compound, the growth in [19] is 94%.

In the case of `C=CCn1c(-c2ccc(-c3nc4ccc(C)cc4[nH]3)cc2)n[nH]c1=S`, the growth in experiment [1] is 94.6%; in [2] it was 94.1%; in experiment [3], 102%; in experiment [4], 97.7%; in [5], 105%; in [6], 117%. In addition, the growth in experiment [7] is 90.7%; in experiment [8], 99.2%; in experiment [9], 107%; in experiment [10] it was 120%; in experiment [11], 111%; in [12], 96.6%. Moreover, the growth was 90.7% in experiment [13]; 110% in [14]; 112% in experiment [15]; 92.1% in experiment [16]; 97% in experiment [17]; 102% in experiment [18]. For the same compound, in experiment [19], the growth was 98%.

Regarding `O=C1Nc2ccccc2/C1=C\c1c(-c2ccccc2)nc2ccccn12`, the growth in experiment [1] is 8.45% (active); in experiment [2], 57.6%; in experiment [3], 70.1%; in [4], 41.3%; in experiment [5] it was 24.3%; in [6], 66.6%. For the same compound, the growth in [7] is 22.3%; in experiment [8], 47.1%; in [9], 58.7%; in experiment [10], 31%; in experiment [11] it was 63.5%; in experiment [12] it was 43.6%. The growth was 59.2% in experiment [13]; 26.8% in [14]; 51.2% in experiment [15]; 24% in [16]; 49.6% in experiment [17]; 87.6% in experiment [18]. For the same compound, the growth in [19] is 3.79% (active).

For the compound `O=C(/C(=C\c1ccc([N+](=O)[O-])cc1)S(=O)Cc1ccc(Cl)cc1)c1ccc(Cl)cc1` (centres undefined), the growth in experiment [1] was 84.5%; in experiment [2] it was 92.9%; in experiment [3], 89.5%; in experiment [4] it was 96.1%; in experiment [5] it was 76.3%; in [6], 83.6%. Moreover, the growth in experiment [7] was 37.5%; in [8], 93.8%; in experiment [9] it was 32.1%; in experiment [10], 74.7%; in experiment [11], 77.7%; in experiment [12], 92.7%. In addition, the growth in experiment [13] was 76.2%; in experiment [14], 52.4%; in [15], 64%; in experiment [16], 90.5%; in experiment [17], 99.1%; in experiment [18], 100%. Moreover, in [19], the growth was 63.3%.

For the compound `O=Cc1ccc(-c2cn3ccnc3c(-c3ccc4ncn(Cc5ccccc5)c4c3)n2)cc1`, the growth was 45.5% in [1]; 99.5% in experiment [2]; 88.8% in experiment [3]; 76.2% in [4]; 62.2% in experiment [5]; 57% in experiment [6]. In addition, the growth was 74.7% in experiment [7]; 103% in experiment [8]; 53.3% in experiment [9]; 126% in [10]; 75.7% in experiment [11]; 113% in experiment [12]. In addition, the growth in [13] was 40.8%; in [14], 75%; in experiment [15] it was 72.9%; in experiment [16], 76.9%; in [17], 68.5%; in [18] it was 122%. For the same compound, the growth in experiment [19] is 77%.

Regarding `COc1ccc(Cc2cnc(NC(=O)c3ccc4c(c3)OCCO4)s2)cc1`, the growth is 18.8% in [1]; 1.86% (active) in [2]; 41.3% in experiment [3]; 29.1% in experiment [4]; 6.33% (active) in experiment [5]; 57.8% in experiment [6]. Moreover, the growth in experiment [7] is -2.66% (active); in experiment [8], 16.1%; in [9] it was 26.6%; in experiment [10] it was -6.28% (active); in experiment [11], 14.9%; in experiment [12], 55.4%. For the same compound, the growth in [13] was 37.1%; in experiment [14], 19.5%; in [15], 34.8%; in experiment [16], 10.5%; in [17], -1.94% (active); in experiment [18] it was 46.4%. Moreover, the growth in [19] was 15.6%.

As to `CNCCOc1nc2c3cnccc3cc(-c3cc(OC)c(OC)c(OC)c3)c2c2ccncc12`, the growth in [1] is -49.1% (active); in experiment [2] it was -42.5% (active); in experiment [3], -4.74% (active); in experiment [4], -39% (active); in [5] it was -46.8% (active); in [6] it was -20.8% (active). Further, the growth in experiment [7] is -62.7% (active); in [8], -8.59% (active); in [9], -96.7% (active); in experiment [10], -61.2% (active); in [11], -13.7% (active); in [12], -80.2% (active). In addition, the growth in experiment [13] is -9.1% (active); in experiment [14], -85.7% (active); in experiment [15], -9.41% (active); in experiment [16] it was -20.7% (active); in experiment [17], -59.5% (active); in experiment [18], -43.1% (active). Also, the growth in experiment [19] is -67.8% (active).

As to `C=C(C)[C@@H]1CC[C@]2(CN)CC[C@]3(C)[C@H](CC[C@@H]4[C@@]5(C)CCCNC(C)(C)[C@@H]5CC[C@]43C)[C@@H]12`, the growth is 10.5% in experiment [1]; 53.9% in experiment [2]; -42.7% (active) in experiment [3]; 21.2% in [4]; -78.3% (active) in experiment [5]; -29.4% (active) in experiment [6]. Besides, the growth is -31% (active) in [7]; -68.4% (active) in [8]; -97.2% (active) in experiment [9]; -71.2% (active) in experiment [10]; -53.5% (active) in experiment [11]; -56.1% (active) in [20]. For the same compound, the growth in experiment [12] is -70.5% (active); in [13], -79.7% (active); in [14], -87.4% (active); in experiment [15], 22.9%; in [16], -59.6% (active); in [17], -31.8% (active). Besides, the figures for the growth in experiment [18] and in [19] were 46.3% and -77.7% (active), respectively.

With `CCCCCCCCCCCCCCCC[N+]1(C)CCN(SN2CC[N+](C)(CCCCCCCCCCCCCCCC)CC2)CC1`, the growth in experiment [1] is 52.8%; in [2], 78.9%; in experiment [3], 80.3%; in experiment [4], 56.6%; in [5] it was 29.6%; in experiment [6], 15.5%. Moreover, the growth in [7] is 54.8%; in experiment [8], 72%; in experiment [9] it was 30.3%; in [10], 61%; in [11] it was 70.5%; in experiment [20] it was 40.4%. The growth in [12] was 78.4%; in experiment [13], 53.9%; in [14], -7.8% (active); in experiment [15] it was 64.4%; in [16], 71.2%; in experiment [17] it was 48.7%. Besides, the results for the growth in [18] and in experiment [19] were 92.9% and 20.8%, respectively.

For the compound `CCN1Cc2nc3sc(C)c(C)c3c(=O)n2C=C1C`, the growth was 46.8% in experiment [1]; 77.8% in [2]; 69% in [3]; 32.6% in experiment [4]; 115% in experiment [5]; -14.7% (active) in [6]. Moreover, the growth in experiment [7] was 38.5%; in experiment [8], 86.8%; in [9], 16.8%; in [10], 111%; in experiment [11], 61.8%; in [12], 79%. The growth in [13] is 58.3%; in experiment [14] it was 45.8%; in [15], 101%; in experiment [16], 81%; in experiment [17] it was 70%; in [18] it was 69.3%. Also, the growth in [19] was 27.5%.

For the compound `COc1ccc2c(c1)oc1c(C)c3c(c(C)c12)C(=O)N(CCN1CCOCC1)C3=O`, the growth in experiment [1] was 101%; in experiment [2], 96.4%; in [3], 90.9%; in experiment [4], 101%; in [5] it was 101%; in [6], 106%. Besides, the growth in experiment [7] was 29.8%; in experiment [8] it was 90.8%; in experiment [9], 102%; in [10] it was 109%; in [11], 107%; in [12], 100%. Moreover, the growth in [13] is 86.2%; in [14], 93.9%; in experiment [15], 99.5%; in experiment [16], 110%; in experiment [17], 100%; in experiment [18], 93.8%. Also, the growth in [19] was 104%.
